{"source": "the supplement of paper PMC6555819"}
{"test_system": "VDR:RXRa (NR concentration 270 nM, RXRa partner concentration 90 nM)", "assay": "PBM binding z-score (relative to random genomic background probes); higher = stronger binding; sequences stand for … in GC…GCGATTGACAGCGTAGAATGAAGG", "protocol": "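Protein-binding microarray (Agilent 4x180K custom design, double-stranded 60-nt probes: 5' GC cap, 34-nt variable region, 24-nt constant primer region; full probe sequence given). Purified or IVT nuclear receptor:RXRα heterodimers (3:1 NR:RXRα, mostly 270:90 nM) or homodimers were incubated for 1 h in PBS with 2% milk and no ligand, then detected with Alexa488 antibodies. Fluorescence from o1-orientation probes (~5 replicates averaged) was converted to z-scores against 500 random hg19 background probes. Variable regions are seed direct-repeat (DR0–DR5) sites, all their single-nucleotide variants and half-site ablations.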"}
{"sequence": "CAACCTAGGTCAAGAGGTCAAAGTCCGCTTCCCG", "PBM binding z-score": 6.21}
{"sequence": "TCATATAGGTAAGAGGTGAAAGTCGGTGTGGTAA", "PBM binding z-score": 1.33}
{"sequence": "GGAACGAGGGCAAAGTTGATTGCATCTGTCGACG", "PBM binding z-score": 1.34}
{"sequence": "TTTTGTAGATCAGCAGGTTAAGAAAGCTGGCCAA", "PBM binding z-score": 0.0929}
{"sequence": "TCTAGTTGGTCACGGAGGTCACACATGACGGGTA", "PBM binding z-score": 5.83}
{"sequence": "ACTCGGAGGACAAAGCTCAGAGCTACGCCAGTGA", "PBM binding z-score": -0.859}
{"sequence": "ATCGAAAGGTCGAGGTGAGTATAGAGAAAGGGAA", "PBM binding z-score": 2.69}
{"sequence": "GGTAGTTGGTCAGTAAAAGGTCACACACCGGTCG", "PBM binding z-score": 4.11}
{"sequence": "TTACCAAGGTGAGCTGAGGTCGGTGATCCAACTC", "PBM binding z-score": 1.26}
{"sequence": "TAGCCGAGGTCATTGGGCCAGTATAGTACGCATC", "PBM binding z-score": 5.59}
{"sequence": "CCTCGGAGGACAACAGGACGTCAGAGCTGCCAGA", "PBM binding z-score": -0.499}
{"sequence": "AGAACGAGGGCAATGGGTTGATAGCACGGGTGGC", "PBM binding z-score": 5.47}
{"sequence": "TCTTGTCGATCAGCAGGTTAAGAAAGCTGGCCAA", "PBM binding z-score": 0.358}
{"sequence": "TTACCACGGTGAAGGTCGTTGATCCCTCTGTAGA", "PBM binding z-score": 0.957}
{"sequence": "TTACCAAGGTGAGCTGAGGTCGTTGATCCAACTC", "PBM binding z-score": 4.19}
{"sequence": "CTCGAATGGTCGTGCTCAGGTGAGTATACCAAAC", "PBM binding z-score": -0.155}
{"sequence": "CCTACTGGGCTACGAAAGGTCATTGATTCAGTGA", "PBM binding z-score": 3.71}
{"sequence": "GCAGACCGGTGAAACGCAGGTAACTCAGGGTGGC", "PBM binding z-score": -0.857}
{"sequence": "TCGAGTAGGCTACCAATGGGGCATTCAGCTTTCT", "PBM binding z-score": -0.442}
{"sequence": "CCTTACGGGTCACAGACAGGTTATAGCATTTGGA", "PBM binding z-score": 4.06}
{"sequence": "CGTCCAAGGTCAGAGAGGTCAGTAAATGCCGAGT", "PBM binding z-score": 7.22}
{"sequence": "ACCTCTAGGTAAAAGTTCAGTGAATCCCGAGGAT", "PBM binding z-score": 0.859}
{"sequence": "CCTAGGAGGACAGAAGGTCAGAGCTGTCCGCTTT", "PBM binding z-score": 1.09}
{"sequence": "CCTACTGCGCCAAAGGTCATTGATTCCAATGCTC", "PBM binding z-score": 4.85}
{"sequence": "ACTATTAGTTGAGACGAGGGCAACTGATAGGTTG", "PBM binding z-score": 0.583}
{"sequence": "TGAATGAGGTTATAAGATCAGGGTACGTTGCAAA", "PBM binding z-score": 1.79}
{"sequence": "CGTCCATGGTCAGAGAGGTCAGTGAATGCCGAGT", "PBM binding z-score": 4.63}
{"sequence": "GCTTGTAGATCAAGGTTAAGAATGACTAAGCTAA", "PBM binding z-score": 0.0818}
{"sequence": "AGTCAAAGTTCAGGACGCGGTAACGTAAAGCACG", "PBM binding z-score": 2.37}
{"sequence": "CGTCAAAATTCAAGGTAACGTAACAGAAAGCAGC", "PBM binding z-score": 0.111}
{"sequence": "GCATATAGGTAATACAAGGTGAAAGTACGATTGT", "PBM binding z-score": 0.62}
{"sequence": "CGTCCAAGGTCTGAGAGGTCAGTGAATGCCGAGT", "PBM binding z-score": 3.29}
{"sequence": "TTACCAAGGTGAGCTGAGGTAGTTGATCCAACTC", "PBM binding z-score": -0.45}
{"sequence": "ATATGTTGGTTACATCCGGGTCATTCAGGCTATG", "PBM binding z-score": 3.42}
{"sequence": "ACTATTAATTGACTTAGGGCAACCGATACGACGC", "PBM binding z-score": 0.425}
{"sequence": "CCTTACGGGTCAAGAGGTTATAGCACGACGAGCG", "PBM binding z-score": 4.09}
{"sequence": "AATACCGGGTCACTAGGCCAGAGTAGGTACGAAT", "PBM binding z-score": 3.03}
{"sequence": "ACTTACGGGTCAGCGAGGTTATAGCACGCGTATA", "PBM binding z-score": 6.97}
{"sequence": "GATACAGAGTCAAGGCCAGAGTACGCGTATTGAT", "PBM binding z-score": -0.36}
{"sequence": "TGAATGAGGTTAGAAGATCAGGGAACGTTGCAAA", "PBM binding z-score": 0.0983}
